Data on 36 molecules can be found in PubChem BioAssay (NCI).

SMILES strings stand for the structures. About 83,000 compounds went through this panel and 20% of them were active in at least one assay; those are over-represented in the sample as a whole.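 The test compound was applied at a single concentration to cells in 96-well plates for 48 hours, and percent growth was recorded.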 Values without a mark were called inactive. Calls of active or inactive are those of the source. The calls were made as follows: active = growth percent below 10; inactive = the rest.

The subject of one assay is SNB-75 CNS. As to the kind of experiment: NCI-60 one-dose screen, 48 h (100 = growth as untreated, 0 = no growth, -100 = all killed). The following applies: 10 µM unless noted.
Consider `CCN1CC(=O)N(/N=C2\C(=O)Nc3ccccc32)C1=S`, for which the growth was 80.3%.

Regarding `CCN1CCN(c2cc(C(=O)Nc3nc(-c4cc(OC)c(OC)c(OC)c4)cs3)cc(C(F)(F)F)c2)CC1`, the growth is 57%.

Turning to `COc1ccc(-c2nc(/C=C3\SC(=NCc4ccccc4)NC3=O)c3ccccn23)cc1`, the growth is -46.8% (active).

Consider `CCOC(=O)C(=Cc1cccc(Br)c1)C(=O)OCC`, for which the growth is 13.2%.

For `N#CC1=C(N)Oc2c(sc3c(F)cccc23)C1c1ccc(F)cc1` (stereo unspecified), the growth is 6.01% (active).

Consider `CCOc1nc(-c2ccccc2)cc2c(O)c(C(=O)NN)[nH]c(=O)c12`, for which the growth is 86.4%.

Turning to `O=C1c2cccc(NCCN=Cc3cc(O)ccc3O)c2C(=O)c2c(NCCN=Cc3cc(O)ccc3O)cccc21`, the growth was -22% (active).

`C=CCn1cc(-c2nc3ccccc3s2)c2cc(-c3ccc4c5c(cccc35)C(=O)N(N)C4=O)ccc21`: the growth was 85.1%.

As for `CCOC(=O)CNP(=O)(OC[C@@H](Cc1ccccc1)NC(=O)c1cc2ccccc2s1)Oc1ccccc1` (stereo partly specified), the growth was 35.2%.

As to `CCC(=C(c1ccc(OCCN2CCCC2)cc1)c1ccc(OCCN2CCCC2)cc1)c1ccc(Cl)cc1`, the growth is -58.2% (active).

In the case of `Oc1c(Cl)cc(Cl)c2ccc(Cn3cc(-c4ccc(C(F)(F)F)cc4)nn3)nc12`, the growth is 74.1%.

For the molecule `O=C(NCCCCNC(=O)OCc1ccc2c(Cl)cc(Cl)c(O)c2n1)OCc1ccc2c(Cl)cc(Cl)c(O)c2n1`, the growth was 24.6%.

In the case of `CCN(CC)CCNC(=O)c1cn2ncnc(Oc3ccc(NC(=O)Nc4ccc(Cl)c(C(F)(F)F)c4)c(F)c3)c2c1C`, the growth is -7.89% (active).

A further assay concerns SNB-19 CNS. The assay is described as above. To be noted: 10 µM unless noted.
On to `COc1cc(OC)cc(C2=C3CC[C@@H]4[C@H](CC[C@]5(C)C(=O)CC[C@@H]45)C3=CC3C(O)c4cccnc4N4C(=O)COC234)c1` (stereo partly specified), for which the growth is 92%.

As to `CC(=O)Cc1nsc(NC(=O)c2cc(-c3cc(Cl)cc(Cl)c3)oc2C)n1`, the growth was 101%.

In the case of `CCOC(=O)c1cn2ncnc(Oc3ccc(NC(=O)NC4CCCCC4)c(Cl)c3)c2c1C`, the growth was 66.1%.

Regarding `Cc1nnc(NC(=O)c2nc(S(=O)(=O)Cc3ccc(F)cc3)ncc2Cl)s1`, the growth was 92.8%.

Turning to `C#CCOc1ccc2ncnc(Nc3ccc(NC(=O)CCl)cc3)c2c1`, the growth was -22.2% (active).

On to `CCOC(=O)C#Cc1c(C(=O)OCC)nnn1[C@@H]1O[C@H](CO)[C@H]2OC3(CCCCC3)O[C@H]21`, for which the growth is 96%.

Take `C/C(=N/O)c1ccc(F)cc1`: the growth is 87.8%.

Turning to `CCOC(=O)Cn1c(O)c(N=Nc2ccc(S(N)(=O)=O)cc2)c2cc(Br)ccc21`, the growth is 91.4%.

On to `Cc1nc(N2CCOCC2)sc1S(N)(=O)=O`, for which the growth is 102%.

In the case of `COc1ccc(OC)c(C(=O)/C=C/c2cc3c(c(OC)c2OC)OCO3)c1`, the growth was 71.5%.

As for `O=c1oc2ccccc2cc1C1=NN=C(SCc2ccccc2)SC1`, the growth is 103%.

Consider `COc1ccc(C(=S)N2CCN(c3ccccc3Cl)CC2)cc1OC`, for which the growth was 85.3%.

Turning to `Cc1ccc(/C=C2\CN(C(=O)OC(C)(C)C)C/C(=C\c3ccc(C)cc3)C2=O)cc1`, the growth is 71.4%.

On to `O=C(Nc1nn(-c2ccc(Cl)cc2Cl)nc1-c1ccccc1)c1ccccc1`, for which the growth is 105%.

Turning to `CCN(CC)c1ccc(/C=C/C(=O)c2ccc(Nc3nc(Nc4ccccc4)nc(Nc4ccccc4)n3)cc2)cc1`, the growth was 67.5%.

For `COC(=O)[C@H]1CCCN1C[C@@H](O)CN1C(=O)/C(=C\c2cc(OC)c(OC)c(OC)c2)c2ccccc21`, the growth was 95.9%.

Consider `CN(C)c1ccc(Nc2cc(-c3cccc(OC(F)(F)F)c3)nc3ccc(N4CCCC4)cc23)cc1`, for which the growth is 66%.

In the case of `O=C(Nc1cc(Cl)ccc1O)c1ccc(Nc2ccnc(C(F)(F)F)c2)cc1`, the growth is 24.6%.

For the molecule `COc1cc(OC)c2sc(-c3ccc(-n4cncc4-c4ccc(OC)c(OC)c4)cc3)nc2c1`, the growth was 67.1%.

For `O=C1c2cccnc2C(=O)c2c1c(C(=O)NCCCN1CCCCC1)c1ccccn21`, the growth is -72.8% (active).

For the molecule `CCOC(=O)c1ccc2[nH]c(O)c(C(=Nc3ccc(N(C)C(=O)CN4CCN(C)CC4)cc3)c3ccccc3)c2c1`, the growth was 2.34% (active).

`CCN1C(=O)N(CC)C2C1NN=c1s/c(=C\c3cccc([N+](=O)[O-])c3)c(=O)n12` (stereo unspecified): the growth was 31.5%.

For `CC1=C(Nc2ccc(N3CCN(C)CC3)cc2)C(=O)c2cncnc2C1=O`, the growth is 97.3%.
